Laboratory results published in PubChem BioAssay (EPA / NIEHS).
Inconclusive results are not listed. Active and inactive are the calls of the source. Rule for the calls: active = hit-call score of the fitted dose curve at least 0.9, where 1 is the maximum; inconclusive = response in the unintended direction; inactive = score below 0.9.

Each compound was assayed against human Matrix Metalloproteinase-9 (MMP9), MMP9 (gene 4318) (UniProt P14780) (assay: NVS_ENZ_hMMP9: NovaScreen (NVS) Enzymatic Assay for human Matrix Metalloproteinase-9 (MMP9) (AID 2283190);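 note: cell-free recombinant MMP9 protease activity read by fluorescent substrate signal; active means inhibition seen as loss of fluorescence signal versus DMSO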).
human Matrix Metalloproteinase-9 (MMP9), MMP9 (gene 4318), sequence (P14780 whole entry, looked up): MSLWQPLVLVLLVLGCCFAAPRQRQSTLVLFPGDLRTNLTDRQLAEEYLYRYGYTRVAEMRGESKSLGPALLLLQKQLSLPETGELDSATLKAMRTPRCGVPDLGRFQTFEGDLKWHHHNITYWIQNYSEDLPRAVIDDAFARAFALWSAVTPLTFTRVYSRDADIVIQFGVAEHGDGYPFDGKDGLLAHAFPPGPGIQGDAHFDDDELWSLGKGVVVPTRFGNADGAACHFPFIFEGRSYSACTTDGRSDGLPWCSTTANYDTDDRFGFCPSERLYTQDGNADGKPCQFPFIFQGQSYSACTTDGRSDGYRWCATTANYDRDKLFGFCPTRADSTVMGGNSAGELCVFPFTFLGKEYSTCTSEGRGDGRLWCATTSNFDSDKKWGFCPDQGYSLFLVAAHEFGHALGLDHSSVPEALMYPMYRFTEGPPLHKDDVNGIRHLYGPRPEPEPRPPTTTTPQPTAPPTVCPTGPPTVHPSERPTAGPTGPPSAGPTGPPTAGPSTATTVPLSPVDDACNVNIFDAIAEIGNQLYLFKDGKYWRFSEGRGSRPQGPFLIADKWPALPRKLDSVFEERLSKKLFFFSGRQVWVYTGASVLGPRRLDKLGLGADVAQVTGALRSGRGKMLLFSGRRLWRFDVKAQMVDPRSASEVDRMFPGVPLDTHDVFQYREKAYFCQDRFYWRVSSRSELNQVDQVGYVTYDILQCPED
Outline: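 Cell-free recombinant MMP9 enzyme activity measured by fluorescence intensity 1 h after dosing. Primary screen in duplicate at 25 uM, actives followed in concentration series; loss of signal relative to DMSO.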
With CCCSSCCC the AC50 was 6.62 µM (active).
In the case of CC(C)(CO)COC(=O)C(C)(C)CO, the AC50 is reported as 9.37 µM (active).
C=CCCCCCCCCC=O was tested, and the AC50 was 5.07 µM (active).
In the case of COc1ccc(C(=O)/C(Br)=C\C(=O)O)cc1, the AC50 is reported as 4.96 µM (active).
In the case of CCCCC(C=O)CC (stereo not drawn), the AC50 is reported as 5.82 µM (active).
For CC(C)CCCCCOC(=O)CS, the AC50 was 5.63 µM (active).
CO[Si](CCCS)(OC)OC was tested, and the AC50 was 12.4 µM (active).
For OCCCc1ccccc1, the outcome was “inactive”.
With Cc1ccc(S(=O)(=O)N=C=O)cc1 the AC50 was 7.22 µM (active).
In the case of C=C(C)OC(C)=O, the AC50 is reported as 9.44 µM (active).
In the case of CCc1occc(=O)c1O, the AC50 is reported as 6.98 µM (active).
In the case of O=C(Oc1ccccc1)c1ccccc1C(=O)Oc1ccccc1, the AC50 is reported as 9.17 µM (active).
With CCCCCCCO the AC50 was 0.197 µM (active).
In the case of CCOC(=O)C1=NOC(c2ccccc2)(c2ccccc2)C1, the AC50 is reported as 2.32 µM (active).
For CC=C(C)C=CC=C(C)C, the AC50 was 4.96 µM (active).
With CCCCOCCOCCOC(C)=O the AC50 was 1.23 µM (active).
In the case of CCC(C)(O)CCCC(C)C (stereo not drawn), the AC50 is reported as 0.972 µM (active).
For CC(C)c1cccc(C(C)C)c1N, the AC50 was 6.9 µM (active).
With CCCCOC(=O)CCC(C)=O the AC50 was 6.97 µM (active).
In the case of Cc1c(O)cccc1O, the AC50 is reported as 25.5 µM (active).
In the case of CC(C)C(=O)OCCOc1ccccc1, the AC50 is reported as 7.19 µM (active).
For CCCCCCOC(=O)CCCCC(=O)OCCCCCC, the AC50 was 7.16 µM (active).
For CCCCCCCC(=O)OCC(COC(=O)CCCCCCC)OC(=O)CCCCCCC, the AC50 was 4.96 µM (active).

The compounds below were run against human Phosphodiesterase 10 (PDE10), PDE10A (gene 10846) (UniProt Q9Y233) (assay: NVS_ENZ_hPDE10: NovaScreen (NVS) Enzymatic Assay for human Phosphodiesterase 10 (PDE10) (AID 2283195)).
human Phosphodiesterase 10 (PDE10), PDE10A (gene 10846), sequence (Q9Y233 whole entry, looked up): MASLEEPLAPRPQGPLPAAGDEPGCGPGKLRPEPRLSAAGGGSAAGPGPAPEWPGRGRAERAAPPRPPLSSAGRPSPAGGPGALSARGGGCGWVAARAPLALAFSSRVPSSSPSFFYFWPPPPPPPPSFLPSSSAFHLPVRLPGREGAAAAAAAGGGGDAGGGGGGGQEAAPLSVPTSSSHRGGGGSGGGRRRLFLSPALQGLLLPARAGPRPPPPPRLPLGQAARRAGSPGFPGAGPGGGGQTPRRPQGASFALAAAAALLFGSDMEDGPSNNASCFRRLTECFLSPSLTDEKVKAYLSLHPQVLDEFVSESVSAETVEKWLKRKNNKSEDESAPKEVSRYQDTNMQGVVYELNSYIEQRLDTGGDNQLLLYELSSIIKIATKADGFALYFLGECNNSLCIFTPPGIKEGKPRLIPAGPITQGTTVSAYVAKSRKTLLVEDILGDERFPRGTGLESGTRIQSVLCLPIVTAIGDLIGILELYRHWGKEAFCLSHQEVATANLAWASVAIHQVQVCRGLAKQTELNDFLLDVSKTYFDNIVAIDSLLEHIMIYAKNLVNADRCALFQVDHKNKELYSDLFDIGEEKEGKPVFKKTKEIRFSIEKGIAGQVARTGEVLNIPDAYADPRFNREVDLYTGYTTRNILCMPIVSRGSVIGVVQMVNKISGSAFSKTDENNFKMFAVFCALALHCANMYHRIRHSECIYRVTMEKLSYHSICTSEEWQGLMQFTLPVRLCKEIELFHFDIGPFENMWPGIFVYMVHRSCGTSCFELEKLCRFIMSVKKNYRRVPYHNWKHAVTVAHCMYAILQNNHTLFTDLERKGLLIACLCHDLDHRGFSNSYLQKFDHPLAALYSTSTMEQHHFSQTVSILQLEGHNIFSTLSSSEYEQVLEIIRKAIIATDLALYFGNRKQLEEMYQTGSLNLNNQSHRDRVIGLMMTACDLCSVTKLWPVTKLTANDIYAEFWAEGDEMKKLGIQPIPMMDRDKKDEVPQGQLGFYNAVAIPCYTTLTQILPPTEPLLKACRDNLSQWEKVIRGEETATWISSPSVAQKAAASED
Outline: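 Fluorescence readout after mobility-shift separation of substrate and product, 1 h reaction with recombinant human enzyme. Single-concentration duplicates at 25 uM, then concentration-response up to 50 uM for chemicals reaching threshold; DMSO baseline.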
In the case of CCCSSCCC, the outcome is reported as “inactive”.
In the case of CC=C(C)C=CC=C(C)C, the outcome is reported as “inactive”.
In the case of CCCCOCCOCCOC(C)=O, the outcome is reported as “inactive”.

Each compound was assayed against human Phosphoinositide 3-kinase alpha (PI3Ka), PIK3CA (gene 5290) (UniProt P42336) (assay: NVS_ENZ_hPI3Ka: NovaScreen (NVS) Enzymatic Assay for human Phosphoinositide 3-kinase alpha (PI3Ka) (AID 2283196)).
human Phosphoinositide 3-kinase alpha (PI3Ka), PIK3CA (gene 5290), sequence (P42336 whole entry, looked up): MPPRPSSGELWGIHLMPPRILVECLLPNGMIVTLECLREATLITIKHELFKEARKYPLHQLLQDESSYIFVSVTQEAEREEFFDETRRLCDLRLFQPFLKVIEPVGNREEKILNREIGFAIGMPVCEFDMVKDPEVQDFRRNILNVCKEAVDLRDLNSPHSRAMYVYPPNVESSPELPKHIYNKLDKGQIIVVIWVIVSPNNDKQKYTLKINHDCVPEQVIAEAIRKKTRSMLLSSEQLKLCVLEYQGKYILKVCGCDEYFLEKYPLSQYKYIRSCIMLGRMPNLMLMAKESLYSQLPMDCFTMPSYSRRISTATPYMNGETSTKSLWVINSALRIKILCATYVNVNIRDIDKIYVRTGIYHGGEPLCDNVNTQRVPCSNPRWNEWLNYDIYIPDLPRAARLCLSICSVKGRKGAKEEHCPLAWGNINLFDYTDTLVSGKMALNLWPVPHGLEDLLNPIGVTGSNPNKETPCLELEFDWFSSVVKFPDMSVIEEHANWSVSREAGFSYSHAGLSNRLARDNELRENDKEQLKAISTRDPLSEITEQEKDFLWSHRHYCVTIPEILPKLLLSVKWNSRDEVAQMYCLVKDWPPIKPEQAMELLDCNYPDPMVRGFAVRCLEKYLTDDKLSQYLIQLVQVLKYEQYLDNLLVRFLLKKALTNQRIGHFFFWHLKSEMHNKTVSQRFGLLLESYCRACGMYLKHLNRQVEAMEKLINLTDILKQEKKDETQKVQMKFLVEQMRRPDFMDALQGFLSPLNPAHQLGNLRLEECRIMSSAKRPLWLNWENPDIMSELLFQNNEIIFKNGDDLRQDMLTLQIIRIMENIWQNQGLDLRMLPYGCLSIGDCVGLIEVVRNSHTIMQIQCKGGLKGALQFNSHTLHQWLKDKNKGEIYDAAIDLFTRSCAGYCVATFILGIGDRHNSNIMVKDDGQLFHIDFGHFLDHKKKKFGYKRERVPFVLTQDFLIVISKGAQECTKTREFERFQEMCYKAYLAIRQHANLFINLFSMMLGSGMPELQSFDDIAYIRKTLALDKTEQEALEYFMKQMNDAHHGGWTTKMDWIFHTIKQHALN
Outline: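 Recombinant human PI3Kα with fluorescent substrate, 1 h, product separated by electrophoretic mobility shift; 25 uM duplicate screen, hits (e.g., 30% inhibition) retested singly up to 50 uM; loss of signal vs DMSO.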
With CO[Si](CCCS)(OC)OC the AC50 was 39 µM (active).
In the case of CC=C(C)C=CC=C(C)C, the AC50 is reported as 0.976 µM (active).
CCCCOCCOCCOC(C)=O was tested, and the outcome was “inactive”.

Each compound was assayed against sheep Cyclooxygenase-1 (Cox1), PTGS1 (gene 443551) (UniProt P05979) (assay: NVS_ENZ_oCOX1: NovaScreen (NVS) Enzymatic Assay for sheep Cyclooxygenase-1 (Cox1) (AID 2283239);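 note: actives reduce cyclooxygenase activity so potencies are for inhibitors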).
sheep Cyclooxygenase-1 (Cox1), PTGS1 (gene 443551), sequence (P05979 whole entry, looked up): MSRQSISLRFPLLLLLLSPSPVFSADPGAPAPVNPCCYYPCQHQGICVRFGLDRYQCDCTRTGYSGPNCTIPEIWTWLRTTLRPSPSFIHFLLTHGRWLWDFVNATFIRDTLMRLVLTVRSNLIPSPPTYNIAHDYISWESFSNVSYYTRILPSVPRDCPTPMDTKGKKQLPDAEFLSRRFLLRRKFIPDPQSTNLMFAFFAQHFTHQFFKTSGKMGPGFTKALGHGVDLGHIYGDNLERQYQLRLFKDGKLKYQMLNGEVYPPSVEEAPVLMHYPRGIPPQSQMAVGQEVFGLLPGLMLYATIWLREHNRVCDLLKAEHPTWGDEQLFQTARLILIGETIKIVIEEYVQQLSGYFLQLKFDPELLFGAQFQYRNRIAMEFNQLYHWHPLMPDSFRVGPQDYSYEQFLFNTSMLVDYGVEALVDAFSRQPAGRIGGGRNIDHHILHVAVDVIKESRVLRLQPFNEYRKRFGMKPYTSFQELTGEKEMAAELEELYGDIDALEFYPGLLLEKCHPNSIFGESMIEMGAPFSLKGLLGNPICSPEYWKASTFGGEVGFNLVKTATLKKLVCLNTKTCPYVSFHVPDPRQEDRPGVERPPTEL
Outline: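 Absorbance read-out of cyclooxygenase activity in a cell-free preparation from sheep seminal vesicles, taken 0.66 hour after dosing. Initial testing was in duplicate at 25 uM, and confirmatory testing was run in concentration series.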
C=CCCCCCCCCC=O was tested, and the outcome was “inactive”.
With COc1ccc(C(=O)/C(Br)=C\C(=O)O)cc1 the AC50 was 25 µM (active).
For CCc1occc(=O)c1O, the AC50 was 0.243 µM (active).
In the case of Cc1c(O)cccc1O, the AC50 is reported as 5.06 µM (active).
